Laboratory results as given in PubChem BioAssay.
Results with a measured potency or affinity are listed apart. Inconclusive results are not listed. Active and inactive are the calls of the source. Unless noted, no rule for the calls is given here.

Columns and labels:
[1] = RMG-1 ovarian cancer cell viability loss – cherry-pick, dose response (AID 687029;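 active = signal drop whose fitted half-maximal concentration is at most twice the top valid dose, in every test run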;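 also: cells exposed to compound for 96 hours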)
[2] = IOSE-T80 viability loss, PAX8-independent line – cell-based, cherry-pick, selectivity assay for PAX8 inhibitor project, dose response (AID 687032;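 active = fitted half-maximal concentration for viability loss no higher than twice the top valid dose, in every repeat run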;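 also: cells exposed to compound for 96 h before reading; 0% = neutral control wells and -100% = 2 µM mitoxantrone kill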)
[3] = CMV-driven luciferase expression suppression in HEK293 – cell-based, luminescence, dry powder, counter-screen for Pax8 inhibitor project, dose response (AID 743020;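 active = signal-lowering compounds whose fitted half-maximal concentration is at or below twice the top tested dose in every run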;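 also: HEK293 cells stably expressing the CMV luciferase reporter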)
[4] = general cell-killing toxicity readout – plate reader, dry powder samples, cytotoxicity control for PAX8 inhibitor project, dose response (AID 743021)
[5] = IGROV1 cell killing – plate reader, dry powder samples, PAX8 inhibitor project, dose response (AID 743043);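 also: more negative means fewer viable cells or more cytotoxicity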
[6] = OVCAR-3 cell viability loss – plate reader, dry powder samples, PAX8 inhibitor project, dose response (AID 743044); details: max activity: at 35 µM, stronger effect = lower value unless noted
[7] = toxicity toward immortalized ovarian surface epithelium – cell-based, plate reader, dry powder samples, cytotoxicity control for PAX8 inhibitor project, dose response (AID 743045);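 also: 0% = neutral control median and -100% = positive control median; more negative values mean more cell killing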
[8] = A2780 cell killing – plate reader, dry powder samples, cytotoxicity control, dose response (AID 743046);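 also: 0% = neutral control wells and -100% = cytotoxic reference compound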
[9] = OVCAR8 cell viability loss – plate reader, dry powder samples, PAX8 project, dose response (AID 743197)

Measured: max activity

C[C@H]1CN([C@@H](C)CO)C(=O)c2cccc(NC(=O)Nc3ccc(F)cc3)c2O[C@H]1CN(C)C(=O)Nc1ccc(C(F)(F)F)cc1
inactive: [1] | [2] | [3] | [4] | [5] | [6] 10.2% [at 0.26 µM, stronger effect = lower value] | [7] | [8] | [9]

C[C@@H]1CCCCO[C@H](CN(C)Cc2ccncc2)[C@H](C)CN([C@@H](C)CO)C(=O)c2cc(NC(=O)Nc3ccc(C(F)(F)F)cc3)ccc2O1
inactive: [1] | [2] | [3] | [4] | [5] | [6] -11.1% [at 0.26 µM, stronger effect = lower value] | [7] | [8] | [9]

C[C@H]1CCCCO[C@H](CN(C)Cc2ccc(Cl)c(Cl)c2)[C@@H](C)CN([C@@H](C)CO)C(=O)c2cc(NC(=O)Nc3ccc(F)cc3)ccc2O1
inactive: [1] | [2] | [3] | [4] | [5] | [6] -19.8% [at 0.26 µM, stronger effect = lower value] | [7] | [8] | [9]

COc1ccccc1-c1ccc2c(c1)[C@H]1[C@H](CCN1S(=O)(=O)c1ccccc1F)[C@H](CO)N2
inactive: [1] | [2] | [3] | [4] | [5] | [6] -17.4% | [7] | [8] | [9]

C[C@@H]1CN([C@@H](C)CO)C(=O)Cc2cc(NC(=O)c3ccncc3)ccc2O[C@@H]1CN(C)Cc1ccc(-c2ccccc2)cc1
inactive: [1] | [2] | [3] | [4] | [5] | [6] 8.74% [at 0.26 µM, stronger effect = lower value] | [7] | [8] | [9]

C[C@@H]1CCCCO[C@@H](CN(C)S(=O)(=O)c2ccc(Cl)cc2)[C@H](C)CN([C@@H](C)CO)C(=O)c2cc(NS(=O)(=O)c3ccc(Cl)cc3)ccc2O1
inactive: [1] | [2] | [3] | [4] | [5] | [6] -34.3% [at 16 µM, stronger effect = lower value] | [7] | [8] | [9]

C[C@@H]1CN([C@@H](C)CO)C(=O)c2cc(NC(=O)NC3CCCCC3)ccc2O[C@@H](C)CCCCO[C@H]1CN(C)Cc1ccc(C(F)(F)F)cc1
inactive: [1] | [2] | [3] | [4] | [5] | [6] -25.9% | [7] | [8] | [9]

C[C@H](CO)N1C[C@H](C)[C@H](CN(C)C(=O)Nc2ccc(-c3cccs3)cc2)OCc2cnnn2CCCC1=O
inactive: [1] | [2] | [3] | [4] | [5] | [6] -11.7% | [7] | [8] | [9]

C[C@H](CO)N1C[C@H](C)[C@@H](CN(C)C(=O)NC2CCCCC2)Oc2cc(C#Cc3ccc(F)cc3)ccc2S1(=O)=O
inactive: [1] | [2] | [3] | [4] | [5] | [6] 10.3% [at 2.1 µM, stronger effect = lower value] | [7] | [8] | [9]

C[C@@H]1CCCCO[C@H](CN(C)C)[C@H](C)CN([C@H](C)CO)C(=O)c2cc(NC(=O)Nc3cccc4ccccc34)ccc2O1
inactive: [1] | [2] | [3] | [4] | [5] | [6] 24.8% [at 4.2 µM, stronger effect = lower value] | [7] | [8] | [9]

C[C@H]1CCCCO[C@@H](CN(C)Cc2ccc(C(F)(F)F)cc2)[C@@H](C)CN([C@@H](C)CO)C(=O)c2cc(NS(=O)(=O)c3cccs3)ccc2O1
inactive: [1] | [2] | [3] | [4] | [5] | [6] -8.06% [at 4.2 µM, stronger effect = lower value] | [7] | [8] | [9]

C[C@@H]1CCCCO[C@H](CN(C)C(=O)Nc2ccc(C(F)(F)F)cc2)[C@@H](C)CN([C@@H](C)CO)C(=O)c2cc(NC(=O)Nc3ccccc3)ccc2O1
inactive: [1] | [2] | [3] | [4] | [5] | [6] -5.92% [at 16 µM, stronger effect = lower value] | [7] | [8] | [9]

C[C@@H]1CN([C@@H](C)CO)C(=O)Cc2cc(NS(=O)(=O)c3ccc(F)cc3)ccc2O[C@H]1CN(C)Cc1ccc(Oc2ccccc2)cc1
inactive: [1] | [2] | [3] | [4] | [5] | [6] -22.3% [at 4.2 µM, stronger effect = lower value] | [7] | [8] | [9]

C[C@@H]1CN([C@@H](C)CO)C(=O)c2ccccc2-c2ccccc2CO[C@@H]1CN(C)Cc1ccc2c(c1)OCCN2C
inactive: [1] | [2] | [3] | [4] | [5] | [6] 3.55% | [7] | [8] | [9]

O=S(=O)(c1ccc(F)cc1)N1C[C@H]2[C@@H](c3ccccc31)[C@H](CO)N2Cc1ccccc1Cl
inactive: [1] | [2] | [3] | [4] | [5] | [6] 16.9% | [7] | [8] | [9]

C[C@@H]1CN([C@@H](C)CO)S(=O)(=O)c2ccc(C#Cc3ccccc3F)cc2O[C@H]1CN(C)CC1CCOCC1
inactive: [1] | [2] | [3] | [4] | [5] | [6] -11.1% [at 8 µM, stronger effect = lower value] | [7] | [8] | [9]

O=C(C[C@@H]1C[C@H]2c3cc(NC(=O)Nc4ccc(C(F)(F)F)cc4)ccc3O[C@H]2[C@H](CO)O1)NCCc1ccccc1
inactive: [1] | [2] | [3] | [4] | [5] | [6] 13% | [7] | [8] | [9]

COc1ccc(S(=O)(=O)N2CCCCN3[C@H](C2)[C@H](c2ccc(C#CC(C)C)cc2)[C@@H]3CO)cc1
inactive: [1] | [2] | [3] | [4] | [5] | [6] -13.1% [at 8 µM, stronger effect = lower value] | [7] | [8] | [9]

C[C@H](CO)N1C[C@H](C)[C@@H](CN(C)Cc2ccc(Cl)c(Cl)c2)OCCCC[C@H](C)Oc2ccc(NC(=O)Nc3ccccc3)cc2C1=O
inactive: [1] | [2] | [3] | [4] | [5] | [6] -26.8% [at 0.26 µM, stronger effect = lower value] | [7] | [8] | [9]

C[C@@H]1CN([C@@H](C)CO)C(=O)c2ccccc2-c2ccccc2CO[C@H]1CN(C)Cc1ccccc1C(F)(F)F
inactive: [1] | [2] | [3] | [4] | [5] | [6] 28.3% [at 16 µM, stronger effect = lower value] | [7] | [8] | [9]

C[C@@H]1CCCCO[C@H](CN(C)CC2CCCCC2)[C@H](C)CN([C@H](C)CO)C(=O)c2cc(NS(=O)(=O)c3ccc(Cl)cc3)ccc2O1
inactive: [1] | [2] | [3] | [4] | [5] | [6] 10.1% | [7] | [8] | [9]

C[C@H](CO)N1C[C@H](C)[C@H](CN(C)S(=O)(=O)c2cccs2)OCCCC[C@H](C)Oc2ccc(NC(=O)NC3CCCCC3)cc2C1=O
inactive: [1] | [2] | [3] | [4] | [5] | [6] 9.21% [at 0.26 µM, stronger effect = lower value] | [7] | [8] | [9]

CCCN(C)C[C@H]1OCCCC[C@@H](C)Oc2ccc(NC(=O)c3ccccc3)cc2C(=O)N([C@H](C)CO)C[C@H]1C
inactive: [1] | [2] | [3] | [4] | [5] | [6] 25.8% [at 0.5 µM, stronger effect = lower value] | [7] | [8] | [9]

Cc1ccc(S(=O)(=O)N(C)C[C@H]2Oc3ccc(NC(=O)Nc4ccc(C(F)(F)F)cc4)cc3CC(=O)N([C@H](C)CO)C[C@@H]2C)cc1
inactive: [1] | [2] | [3] | [4] | [5] | [6] 49.2% [at 16 µM, stronger effect = lower value] | [7] | [8] | [9]

C[C@@H]1CCCCO[C@H](CN(C)C(=O)NC2CCCCC2)[C@@H](C)CN([C@@H](C)CO)C(=O)c2cc(NC(=O)Nc3ccc(C(F)(F)F)cc3)ccc2O1
inactive: [1] | [2] | [3] | [4] | [5] | [6] 18.6% [at 2.1 µM, stronger effect = lower value] | [7] | [8] | [9]

Cc1ccc(S(=O)(=O)Nc2ccc3c(c2)C(=O)N([C@@H](C)CO)C[C@@H](C)[C@@H](CN(C)Cc2ccc(C(F)(F)F)cc2)OCCCC[C@@H](C)O3)cc1
inactive: [1] | [2] | [3] | [4] | [5] | [6] -26.4% [at 8 µM, stronger effect = lower value] | [7] | [8] | [9]

COc1ccc(NC(=O)Nc2ccc3c(c2)C(=O)N([C@@H](C)CO)C[C@@H](C)[C@@H](CN(C)Cc2ccc(C(F)(F)F)cc2)OCCCC[C@@H](C)O3)cc1
inactive: [1] | [2] | [3] | [4] | [5] | [6] -11.3% | [7] | [8] | [9]

C[C@H]1CCCCO[C@@H](CN(C)C(=O)NC2CCCCC2)[C@@H](C)CN([C@@H](C)CO)C(=O)c2cc(NC(=O)Nc3ccc(C(F)(F)F)cc3)ccc2O1
inactive: [1] | [2] | [3] | [4] | [5] | [6] 10.8% [at 2.1 µM, stronger effect = lower value] | [7] | [8] | [9]
